In PubChem BioAssay one finds composite z-score, composite Z-score and z-score data, which are given here for eight compounds.

Active and inactive are the calls of the source.

Assay [1] is described as follows: probe aShh binding to arrayed compounds – biochemical, biotinylated probe, 635/667 nm fluorescence, primary screen (AID 1114).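 Also: probe is biotin-labelled aShh protein from a stem cell growth factor screen; measures binding of labelled protein to compounds printed on the slide; score merges feature fluorescence at 667 nm with signal-to-noise.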 The settings on record: small-molecule microarray, higher = more signal.
Assay [2] can be described thus: probe aNog binding to arrayed compounds – biochemical, biotinylated probe, 635/667 nm fluorescence, primary screen (AID 1115).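 Also: probe is biotinylated aNog protein used at 0.15 µg/mL for 1 h at 4 C; z-score combines 667 nm fluorescence of each spot with its signal to noise.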 The settings on record: small-molecule microarray, higher = more signal.
For assay [3], the target named is Torsin-1A-interacting protein 1 (Homo sapiens) (UniProt Q5JTV8). In words: compound microarray binding of lysate hLAP1 – cell lysate, small-molecule microarray, COS7 lysate, 635/667 nm fluorescence, primary screen (AID 1116). The settings on record: 635 nm fluorescence, higher = more signal.
For another assay, the target named is Albumin (Bos taurus) (UniProt P02769). In words: compounds binding labelled BSA control protein – biochemical, small-molecule microarray, Alexa647 label, 635/667 nm fluorescence, artefact control for SMM control protein annotation, profiling panel (AID 1118).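 Also: score merges 667 nm emission intensity and signal-to-noise per printed compound spot.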 The settings on record: BSA-A647 binding, fluorescence 635 nm, higher = more signal.
The nature of assay [4]: probe aXIP binding to arrayed compounds – biochemical, NeuroSMM set, 635/667 nm fluorescence, primary screen (AID 1119).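 Also: probe is the protein aXip251-270 applied at 1 µg/mL to compound-printed slides; binding of probe to printed compounds measured as 667 nm fluorescence plus signal to noise.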 The settings on record: small-molecule microarray, higher = more signal, called active from +8 up or from −8 down.
A short description of assay [5]: probe aNOTCH3 binding on compound microarray – biochemical, small-molecule microarray, 635/667 nm fluorescence, primary screen (AID 1120).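 Also: probe is a biotin-tagged antibody raised against NOTCH3 rather than NOTCH3 protein; score merges spot fluorescence near 667 nm with spot signal to noise.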 The settings on record: higher = more signal.
Assay [6] is described as follows: probe aNOTCH2 binding on compound microarray – biochemical, small-molecule microarray, 635/667 nm fluorescence, primary screen (AID 1121).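 Also: score merges feature fluorescence read at 667 nm with its signal to noise.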 The settings on record: higher = more signal.
Assay [7] deals with Carbonic anhydrase 2 (Homo sapiens) (UniProt P00918). In words: compounds binding carbonic anhydrase 2 – biochemical, small-molecule microarray, Alexa647-labelled CAII, profiling panel (AID 1122). The settings on record: CAII-A647 binding fluorescence, higher = more signal.
Assay [8] is described as follows: COS7 lysate on small-molecule microarray, probe aHis, 635 nm (AID 1123).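 Also: z-score combines 667nm fluorescence intensity with signal-to-noise per printed compound spot.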 The settings on record: COS7 cell lysate, fluorescence, higher = more signal.
The nature of assay [9]: probe aLAP1 signal on lysate-treated microarray – cell lysate, small-molecule microarray, COS7 lysate, primary screen (AID 1124).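 Also: lysate comes from COS7 cells expressing LAP1 and is applied at 0.3 µg/mL; score merges spot fluorescence near 667 nm with signal-to-noise over triplicate slides.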 The settings on record: probe aLAP1, fluorescence, higher = more signal.
In another assay the test system is Sam68 (KHDRBS1). In words: compounds binding KHDRBS1 protein – biochemical, small-molecule microarray, 635 nm fluorescence, primary screen (AID 1125).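 Also: score merges 667 nm channel intensity with signal to noise over triplicate slides.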 The settings on record: higher = more signal.
Assay [10] concerns Chordin-like protein 2 (CHRDL2). In words: compounds binding chordin-like 2 – biochemical, small-molecule microarray, 635 nm fluorescence, primary screen (AID 1126).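 Also: printed compound slides probed with Chrdl2 protein at 4 µg/mL for 1 h at 4 C; score merges 667 nm emission intensity with signal to noise over three replicate slides.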 The settings on record: fluorescence 635 nm, higher = more signal.
Assay [11] concerns the target Concanavalin-A (Canavalia ensiformis) (UniProt P02866). In words: compounds binding concanavalin A lectin – biochemical, small-molecule microarray, Alexa647 label, 635 nm, artefact control for SMM control protein annotation, primary screen (AID 1127).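 Also: z combines 667 nm emission intensity with signal-to-noise across three replicate slides.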 The settings on record: ConA-A647 binding fluorescence, higher = more signal.
Assay [12] is described as follows: compounds binding Alexa647 anti-His antibody – biochemical, small-molecule microarray, 635 nm fluorescence, artefact control for SMM control protein annotation, primary screen (AID 1128).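 Also: score merges feature fluorescence with signal-to-noise for each printed compound spot.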 The settings on record: higher = more signal.
In assay [13] the test system is Human papillomavirus type 1a E7 protein (residues 1-88). In words: HPV1a E7 small-molecule binders, primary screen, biochemical, small-molecule microarray, residues 1-88, 635 nm (AID 1129). The settings on record: small-molecule microarray binding, fluorescence 635 nm; higher = more signal.
In assay [14] the target is Focal adhesion kinase 1 (Homo sapiens) (UniProt Q05397). In words: PTK2 protein binding on printed compound slides – biochemical, small-molecule microarray, 635/667 nm fluorescence, BSA, DTT, primary screen (AID 1130).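 Also: composite of spot emission at 667 nm and signal to noise over triplicate slides.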 The settings on record: 635 nm fluorescence, higher = more signal.
Assay [15] concerns Fibrinogen (Alexa647-labelled). In words: Alexa647-fibrinogen binding to printed small molecules – biochemical, small-molecule microarray, 635/667 nm fluorescence, artefact control for SMM control-protein annotation, profiling panel (AID 1131).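 Also: z-score merges 667 nm fluorescence with per-spot signal-to-noise over triplicate slides.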 The settings on record: fibrinogen-A647 binding fluorescence, higher = more signal.
The target in assay [16] is Follistatin (Homo sapiens) (UniProt P19883). In words: FST protein binding to printed compounds – biochemical, small-molecule microarray, 635/667 nm fluorescence, primary screen (AID 1132). The settings on record: 635 nm fluorescence, higher = more signal.
In assay [17] the target is Fibroblast growth factor 2 (Homo sapiens) (UniProt P09038). In words: basic fibroblast growth factor binding to printed compounds – biochemical, small-molecule microarray, 635/667 nm fluorescence, primary screen (AID 1133). The settings on record: FGF2, fluorescence 635/667, higher = more signal.
Assay [18] can be described thus: JC-1 mitochondrial potential readout, lung cancer cells – cell-based, A549, JC-1 fluorescence, basal, 24 h, 100 nL, profiling panel (AID 1138).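 Also: A549 lung adenocarcinoma cells under basal conditions with no added stimulus; test concentration not given here.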 The settings on record: higher = more signal.

Sequence of Torsin-1A-interacting protein 1 (Homo sapiens) (Q5JTV8 whole entry, looked up): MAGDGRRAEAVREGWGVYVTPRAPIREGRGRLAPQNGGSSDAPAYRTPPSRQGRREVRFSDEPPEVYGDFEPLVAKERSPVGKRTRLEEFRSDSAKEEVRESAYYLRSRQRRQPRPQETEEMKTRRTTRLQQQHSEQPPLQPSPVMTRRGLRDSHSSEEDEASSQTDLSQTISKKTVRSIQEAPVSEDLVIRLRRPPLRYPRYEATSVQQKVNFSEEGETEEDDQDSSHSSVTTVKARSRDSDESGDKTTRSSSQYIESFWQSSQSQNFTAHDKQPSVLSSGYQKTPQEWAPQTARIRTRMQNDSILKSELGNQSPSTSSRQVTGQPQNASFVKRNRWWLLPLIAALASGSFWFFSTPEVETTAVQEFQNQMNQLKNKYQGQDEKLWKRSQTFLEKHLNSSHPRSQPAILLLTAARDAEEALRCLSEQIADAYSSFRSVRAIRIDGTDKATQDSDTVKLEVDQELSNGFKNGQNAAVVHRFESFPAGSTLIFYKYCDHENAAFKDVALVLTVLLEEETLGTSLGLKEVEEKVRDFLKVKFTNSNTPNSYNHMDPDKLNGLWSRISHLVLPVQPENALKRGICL
Sequence of Focal adhesion kinase 1 (Homo sapiens) (Q05397 whole entry, looked up): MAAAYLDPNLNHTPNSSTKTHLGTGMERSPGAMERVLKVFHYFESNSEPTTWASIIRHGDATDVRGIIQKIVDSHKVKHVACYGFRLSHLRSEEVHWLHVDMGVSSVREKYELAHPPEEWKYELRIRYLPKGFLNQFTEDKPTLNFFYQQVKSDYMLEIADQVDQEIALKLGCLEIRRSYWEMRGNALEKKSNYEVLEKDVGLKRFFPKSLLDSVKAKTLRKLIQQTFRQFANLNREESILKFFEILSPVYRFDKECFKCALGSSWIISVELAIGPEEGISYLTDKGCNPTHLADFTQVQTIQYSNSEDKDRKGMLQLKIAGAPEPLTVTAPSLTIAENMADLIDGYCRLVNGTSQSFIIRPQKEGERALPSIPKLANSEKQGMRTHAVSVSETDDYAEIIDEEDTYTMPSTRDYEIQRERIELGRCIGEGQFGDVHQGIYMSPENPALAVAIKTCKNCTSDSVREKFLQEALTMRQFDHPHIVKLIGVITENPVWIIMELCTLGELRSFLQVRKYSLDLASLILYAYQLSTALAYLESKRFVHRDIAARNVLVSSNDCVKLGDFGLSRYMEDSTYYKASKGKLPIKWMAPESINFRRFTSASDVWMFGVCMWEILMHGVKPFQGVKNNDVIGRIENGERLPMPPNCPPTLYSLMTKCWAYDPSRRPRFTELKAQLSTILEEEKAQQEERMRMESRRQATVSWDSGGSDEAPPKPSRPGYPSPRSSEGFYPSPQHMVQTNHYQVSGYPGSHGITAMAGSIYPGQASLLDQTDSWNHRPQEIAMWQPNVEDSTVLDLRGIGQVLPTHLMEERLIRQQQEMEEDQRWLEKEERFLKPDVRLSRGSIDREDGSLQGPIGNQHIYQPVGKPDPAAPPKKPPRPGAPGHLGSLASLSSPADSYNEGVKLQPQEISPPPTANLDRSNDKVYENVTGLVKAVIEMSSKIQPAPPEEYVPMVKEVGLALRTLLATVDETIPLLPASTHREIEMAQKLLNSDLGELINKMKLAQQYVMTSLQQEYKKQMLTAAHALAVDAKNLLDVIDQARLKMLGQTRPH
Sequence of Fibroblast growth factor 2 (Homo sapiens) (P09038 whole entry, looked up): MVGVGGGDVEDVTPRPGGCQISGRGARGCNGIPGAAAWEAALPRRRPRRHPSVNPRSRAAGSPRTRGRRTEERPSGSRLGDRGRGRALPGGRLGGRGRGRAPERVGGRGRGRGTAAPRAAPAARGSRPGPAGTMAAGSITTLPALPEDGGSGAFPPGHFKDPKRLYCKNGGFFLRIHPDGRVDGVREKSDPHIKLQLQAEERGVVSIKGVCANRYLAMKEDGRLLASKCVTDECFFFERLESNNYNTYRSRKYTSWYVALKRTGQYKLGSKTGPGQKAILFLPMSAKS
Sequence of Albumin (Bos taurus) (P02769 whole entry, looked up): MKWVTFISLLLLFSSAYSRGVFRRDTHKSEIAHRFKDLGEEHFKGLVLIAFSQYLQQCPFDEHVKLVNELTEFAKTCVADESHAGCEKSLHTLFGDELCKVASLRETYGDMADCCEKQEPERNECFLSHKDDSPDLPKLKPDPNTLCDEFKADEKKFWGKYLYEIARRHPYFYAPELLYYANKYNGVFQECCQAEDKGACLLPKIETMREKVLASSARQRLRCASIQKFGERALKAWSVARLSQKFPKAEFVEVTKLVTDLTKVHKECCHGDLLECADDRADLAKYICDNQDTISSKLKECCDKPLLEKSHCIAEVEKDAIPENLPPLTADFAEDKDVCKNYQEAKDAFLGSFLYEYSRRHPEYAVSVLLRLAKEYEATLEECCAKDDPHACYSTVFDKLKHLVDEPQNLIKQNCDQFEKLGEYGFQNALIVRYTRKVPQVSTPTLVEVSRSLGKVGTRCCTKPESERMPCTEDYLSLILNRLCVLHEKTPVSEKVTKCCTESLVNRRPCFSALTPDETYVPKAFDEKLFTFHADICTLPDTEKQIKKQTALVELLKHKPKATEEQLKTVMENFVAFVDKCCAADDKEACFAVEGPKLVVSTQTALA
Sequence of Concanavalin-A (Canavalia ensiformis) (P02866 whole entry, looked up): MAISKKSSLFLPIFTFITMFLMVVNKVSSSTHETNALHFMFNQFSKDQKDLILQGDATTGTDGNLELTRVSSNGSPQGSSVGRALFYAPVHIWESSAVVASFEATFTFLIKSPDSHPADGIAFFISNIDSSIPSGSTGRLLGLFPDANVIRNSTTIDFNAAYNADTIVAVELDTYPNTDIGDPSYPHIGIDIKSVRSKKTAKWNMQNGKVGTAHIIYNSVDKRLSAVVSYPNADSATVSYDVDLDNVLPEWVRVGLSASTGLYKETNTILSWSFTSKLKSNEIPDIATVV
Sequence of Follistatin (Homo sapiens) (P19883 whole entry, looked up): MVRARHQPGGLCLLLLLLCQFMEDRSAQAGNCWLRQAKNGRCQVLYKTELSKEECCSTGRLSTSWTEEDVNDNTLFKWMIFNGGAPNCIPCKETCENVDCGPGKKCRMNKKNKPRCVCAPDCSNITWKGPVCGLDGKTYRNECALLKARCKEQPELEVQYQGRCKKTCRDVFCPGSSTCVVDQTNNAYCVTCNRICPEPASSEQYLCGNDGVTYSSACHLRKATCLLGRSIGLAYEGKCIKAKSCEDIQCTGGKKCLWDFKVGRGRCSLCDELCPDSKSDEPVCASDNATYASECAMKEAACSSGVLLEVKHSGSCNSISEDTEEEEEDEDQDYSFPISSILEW

With `C/C=C/[C@@H](CCn1cc(CCO[Si](C(C)C)(C(C)C)C(C)C)nn1)[Si](C)(C)c1ccc(OC)cc1`, the composite z-score in assay [1] was -0.323; in assay [2] it was -0.866; in assay [3], -0.24; with Albumin (Bos taurus), -1.72; in assay [5], -0.337; in assay [6], -0.234. The composite z-score in assay [7] was -0.609; in [8], -0.49; in assay [9], -0.0321; in the assay with Sam68 (KHDRBS1), -1.07; in assay [10], -1.8; in assay [11] it was -2.84. Also, the composite z-score was -0.588 in [12]; -0.668 in assay [13]; -0.168 in [14]; -1.56 in assay [15]; -2.11 in [16]; -0.888 in assay [17]. Also, the composite Z-score in [4] was -0.535 (inactive). For the same compound, the z-score in assay [18] is 4.63.
`C=C(C(=O)CC[C@H](OC(C)=O)c1ccc(CO)o1)C(C)C`: the composite z-score is 0.0048 in assay [1]; -0.309 in assay [2]; 1.15 in assay [3]; -0.348 with Albumin (Bos taurus); -0.0264 in [5]; -0.0795 in [6]. The composite z-score in [7] was 0.614; in [8], 0.297; in assay [9] it was 0.629; in the assay with Sam68 (KHDRBS1) it was 0.596; in [10], -0.413; in assay [11], -0.0824. Besides, the composite z-score is -0.361 in assay [12]; -0.0631 in assay [13]; 0.384 in assay [14]; 0.4 in assay [15]; 0.853 in assay [16]; 1.01 in assay [17]. Further, the composite Z-score in [4] is 0.481 (inactive). In [18], this compound had a z-score of 0.191.
Take `[N-]=[N+]=NCc1ccccc1C[C@]1(C(=O)NCc2ccccc2)N=C(c2ccc(OCCCO)cc2)O[C@H]1c1ccccc1`: the composite z-score was 0.23 in assay [1]; 0.682 in assay [2]; 1.31 in [3]; 0.992 with Albumin (Bos taurus); 0.2 in [5]; 0.139 in assay [6]. The composite z-score in [7] is 0.396; in assay [8], 1.85; in [9], 1.45; in the assay with Sam68 (KHDRBS1), 1.16; in assay [10], -1.4; in assay [11], 1.09. The composite z-score was 1.67 in assay [12]; 1.18 in assay [13]; 0.445 in assay [14]; 0.813 in assay [15]; -0.257 in assay [16]; -0.0593 in assay [17]. Further, the composite Z-score in [4] is 0.945 (inactive). Besides, in assay [18], the z-score worked out at 0.488.
`COC(=O)[C@@]1(CCC(=O)OC(C)(C)C)COC(c2ccc(OCCCO)cc2)=N1`: the composite z-score in assay [1] was -0.0626; in [2] it was 0.424; in [3], -0.123; in the assay with Albumin (Bos taurus), -1.01; in assay [5], -0.239; in assay [6], -0.147. Also, the composite z-score in assay [7] was 0.558; in assay [8], 0.214; in [9], 0.993; in the assay on Sam68 (KHDRBS1) it was -0.724; in assay [10] it was -2.22; in assay [11] it was -1.8. In addition, the composite z-score in [12] was -1.22; in assay [13], -1.66; in assay [14], -0.15; in assay [15], -2.51; in [16], -2.21; in [17], -1.64. For the same compound, the composite Z-score in assay [4] was -0.378 (inactive). For the same compound, the z-score in assay [18] was -0.122.
`CCCCCCC#C[Si](O[C@H](c1ccccc1)c1cn(Cc2ccccc2)nn1)(C(C)C)C(C)C`: the composite z-score was -0.108 in [1]; -0.183 in assay [2]; 0.523 in assay [3]; 0.0774 with Albumin (Bos taurus); -0.0918 in assay [5]; -0.182 in assay [6]. Besides, the composite z-score in [7] was 0.273; in assay [8], 0.0604; in assay [9], 0.155; in the assay on Sam68 (KHDRBS1), 0.458; in assay [10], 0.187; in assay [11], 0.132. Moreover, the composite z-score in assay [12] was 0.254; in assay [13], 0.262; in [14], -0.326; in [15], -0.418; in assay [16], 0.126; in [17], 0.594. Moreover, in assay [4], the composite Z-score was 0.131 (inactive). For the same compound, the z-score in assay [18] is 4.41.
As for `COc1c(C)cc(-c2cc3c(c(CCc4ccccc4)n2)[Si](C(C)C)(C(C)C)OC3)cc1C`, the composite z-score in assay [1] was -0.131; in assay [2], 0.162; in assay [3], 0.0693; in the assay with Albumin (Bos taurus), -0.296; in assay [5], 0.0179; in assay [6], 0.0049. Besides, the composite z-score was 0.2 in assay [7]; 0.614 in assay [8]; 0.427 in [9]; 1.07 in the assay with Sam68 (KHDRBS1); 0.0922 in assay [10]; -0.17 in assay [11]. Further, the composite z-score is -0.611 in [12]; 0.654 in [13]; 0.158 in assay [14]; -0.074 in [15]; 0.483 in [16]; 0.0057 in assay [17]. In addition, the composite Z-score in assay [4] is 0.0537 (inactive). This compound registered a z-score in assay [18] of 2.24.
Take `CC(C)(C)OC(=O)CC[C@]1(C(=O)NCc2ccccc2)N=C(c2ccc(OCCCO)cc2)O[C@H]1c1ccccc1N=[N+]=[N-]`: the composite z-score in [1] stood at 0.57; in [2] it was 1.11; in assay [3], 1.63; in the assay with Albumin (Bos taurus), 1; in assay [5], 0.197; in [6], 0.0272. Moreover, the composite z-score in assay [7] is 0.498; in [8], 2.97; in assay [9], 0.521; in the assay on Sam68 (KHDRBS1), 1.34; in [10], -0.0443; in [11], 1.16. Besides, the composite z-score in [12] amounted to 2.59; in [13], 1.25; in assay [14] it was 0.245; in [15], 1.01; in [16] it was 1.42; in assay [17] it was 1.3. Also, the composite Z-score in assay [4] was -0.286 (inactive). The same compound gave a z-score in assay [18] of 0.566.
For `CC(C)(C)OC(=O)CC[C@@]1(C(=O)NCc2ccccc2)N=C(c2ccc(OCCCO)cc2)O[C@@H]1c1ccccc1CN=[N+]=[N-]`, the composite z-score in assay [1] is -0.0446; in assay [2], 0.799; in [3] it was 0.487; in the assay with Albumin (Bos taurus), 0.871; in assay [5], 0.33; in assay [6], -0.0736. Further, the composite z-score in assay [7] was 0.596; in assay [8] it was 2.02; in [9], 0.379; in the assay with Sam68 (KHDRBS1), 1.15; in assay [10], -0.521; in assay [11], 1.09. Further, the composite z-score in assay [12] was 2.59; in assay [13] it was 1.22; in assay [14], -0.128; in assay [15], 0.933; in assay [16], 1.34; in assay [17], 0.915. In assay [4], the composite Z-score is 0.647 (inactive). In assay [18], this compound displayed a z-score of 0.641.
